Source: PubChem
This is a sample that favours compounds with a hit; in the whole collection about 6.5% have one here.
VACV Venus inh – qHTS for Stage-Specific Inhibitors of Vaccinia Orthopoxvirus: Venus Reporter Primary qHTS | Vaccinia virus Venus reporter expression, fluorescence | Potency, µM (doses to about 36.5 µM), usual class: inhibitors | 330,000 compounds, 0.46% hits | AID 720580, 2013; calls by dose curve; tested in A549 cells; also: nearly all actives have a fitted effect of over 30% in size
Marburg entry inh – qHTS for inhibitors of binding or entry into cells for Marburg Virus; Marburg virus pseudotyped entry inhibition, cell reporter; Potency, µM (doses to about 37.8 µM), usual class: inhibitors; 300,000 compounds, 1.8% hits; AID 540276, 2011; calls by dose curve; tested in HEK293 cells
FMDV antiviral – High Throughput Screening for Foot and Mouth Disease Virus Antivirals; FMDV antiviral cell-based qHTS; Potency, µM (top dose mostly 57.9 µM), hits mostly inhibitors; 410,000 compounds, 1.2% hits; AID 1159524, 2015; calls by dose curve; tested in HEK293T cells; also: read-out not given here; nearly all actives have a fitted effect of over 45% in size
Lassa entry inh – qHTS for Inhibitors of binding or entry into cells for Lassa Virus | Lassa virus pseudotype entry inhibition, cell reporter | Potency, µM (highest dose often 37.9 µM), actives largely listed as inhibitors | 300,000 compounds, 1.2% hits | AID 540256, 2011; calls by dose curve; tested in HEK293 cells; also: nearly all actives have a fitted effect of over 50% in size
HCMV inh – qHTS Assay for inhibitors of the human cytomegalovirus (HCMV); AID 1259415, 2018; activity change, negative = inhibition, % at 57.5 µM; HFF cells, HCMV-luciferase reporter, 72 h; stronger effect = lower value; 410,000 compounds, 4.5% hits; in the data active = activity change below about -60%; inconclusive = no clear call, values can overlap the other calls; inactive = above about -39%
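Inhibition of viral replication was scored as loss of reporter luminescence in HFFs infected with HCMV-luciferase (MOI 1 PFU/cell) for 72 h; compounds tested at 2 doses, normalized to buffer and Salinomycin controls.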
Vaccinia mCherry – qHTS for Stage-Specific Inhibitors of Vaccinia Orthopoxvirus: mCherry Reporter Primary qHTS. Vaccinia virus mCherry reporter infection, fluorescence. Potency, µM (series often up to 36.5 µM), most hits filed as inhibitors. 310,000 compounds, 0.63% hits. AID 720579, 2013; calls by dose curve; tested in A549 cells; also: nearly all actives have a fitted effect of over 35% in size
Large screens that a line does not name were inactive; ! = a repeat was not active.

O=C1c2ccccc2C(=O)c2c(O)ccc(O)c21	none (no result: VACV Venus inh, Marburg entry inh, Lassa entry inh, HCMV inh, Vaccinia mCherry)
CCOc1ccc(-c2nc3n(c(=O)c2C#N)CCCS3)cc1	Marburg entry inh inconclusive, Lassa entry inh 7.08µM, HCMV inh -90.8 (no result: Vaccinia mCherry)
FC(F)(F)C1CCC(c2nnc(C3CCCCN3)c(C3=NCCCC3)n2)NC1 (stereo not given)	none (no result: VACV Venus inh, FMDV antiviral, Lassa entry inh, HCMV inh, Vaccinia mCherry)
CC(C)n1c(CN(C)Cc2ccccc2)nc2c1c(=O)n(C)c(=O)n2C	Marburg entry inh inconclusive, FMDV antiviral 18µM, Lassa entry inh inconclusive, HCMV inh -89
O=S(=O)(Nc1ccc2nc(-c3cccc(Cl)c3)nn2c1)c1ccco1	none (no result: VACV Venus inh, Marburg entry inh, FMDV antiviral, Lassa entry inh, Vaccinia mCherry)
Cc1noc(C)c1C(=O)NCc1ccccc1F	HCMV inh -68.9
COc1ccccc1C(=O)NCc1ccc(-c2nc3ccccc3s2)cc1	FMDV antiviral inconclusive, HCMV inh -61
COc1ccccc1Cn1cc(C(=O)c2ccc(Cl)cc2)c(=O)c2ccccc21	VACV Venus inh inconclusive, Marburg entry inh inconclusive, Lassa entry inh inconclusive, HCMV inh -100.6
Cc1cc[n+](CC(=O)c2ccc3c(c2)OCCO3)cc1	none
O=Cc1[nH]c2ccccc2c1N(C(=O)CCl)c1ccc([N+](=O)[O-])cc1	Marburg entry inh inconclusive, Lassa entry inh inconclusive, HCMV inh -101.1
Cc1ccc(C(=O)c2oc3ccccc3c2NC(=O)c2cc(-c3ccccc3O)n[nH]2)cc1	HCMV inh -63.0
O=C(CSc1nccn1Cc1ccc(F)cc1)NC1CCCCC1	none (no result: Marburg entry inh, Lassa entry inh)
Cc1nc2c(nc1C)C(=O)c1ccccc1C2=O	VACV Venus inh 4µM, Marburg entry inh 14µM, FMDV antiviral inconclusive, Lassa entry inh inconclusive, HCMV inh inconclusive, Vaccinia mCherry 3.5µM
COc1cccc2sc(Nc3nc4ccc(NC(C)=O)cc4s3)nc12	Marburg entry inh 7.3µM, Lassa entry inh inconclusive, HCMV inh -83
CCCCN(c1ccccc1)S(=O)(=O)c1cc2c3c(c1)C(C)C(=O)N3CCC2 (stereo not given)	Lassa entry inh inconclusive, HCMV inh inconclusive (no result: Marburg entry inh)
O=C1C=C(NNC(=O)c2ccccc2Br)CCC1	Marburg entry inh inconclusive, Lassa entry inh inconclusive, HCMV inh -62
COc1cc(OC)c(N(C)C(=O)Cn2ncc3c(=O)oc4ccccc4c32)cc1Cl	Lassa entry inh inconclusive
CCN(CC)CCNC(=O)c1ccc(NC(=O)c2ccccc2-c2ccc(C(F)(F)F)cc2)cc1	Marburg entry inh 2.8µM, Lassa entry inh inconclusive
COC(=O)[C@H]1[C@H](CO)[C@H]2Cn3c(ccc(Br)c3=O)[C@@H]1N2C(=O)NC(C)C	none (no result: VACV Venus inh, Marburg entry inh, FMDV antiviral, Lassa entry inh, Vaccinia mCherry)
O=C(NCc1ccc(F)cc1)c1c(O)nc2ccccn2c1=O	HCMV inh -61.5 (no result: Lassa entry inh)
COC(=O)c1c(C(=O)OC)c(-c2ccc(OC)cc2)n2c1CS(=O)(=O)C2	HCMV inh -74.0 (no result: VACV Venus inh, Marburg entry inh, Lassa entry inh, Vaccinia mCherry)
CCOC(=O)C1(CC)NC(c2ccc(OC)c(OC)c2)C2C(=O)N(c3cccc(C(C)=O)c3)C(=O)C21 (stereo not given)	none (no result: VACV Venus inh, Marburg entry inh, Lassa entry inh, Vaccinia mCherry)
CCOc1cc2[nH]c(=S)n(Cc3ccc(C(=O)NCC(OC)OC)cc3)c(=O)c2cc1OCC	none (no result: VACV Venus inh, Vaccinia mCherry)
O=[N+]([O-])c1ccc(NN=Cc2ccccc2O)nc1	VACV Venus inh inconclusive, Marburg entry inh inconclusive, Lassa entry inh inconclusive, HCMV inh -97.6, Vaccinia mCherry inconclusive
CC(/C=N/Nc1nc(C)cc(=O)[nH]1)=C\c1ccccc1	none (no result: VACV Venus inh, Marburg entry inh, Lassa entry inh, Vaccinia mCherry)
CC(=O)N(Cc1cccnc1)c1nc2ccc(F)cc2s1	HCMV inh -77 (no result: Marburg entry inh)
CCC(C)Oc1ccc(/C=C/c2[nH]c(=O)[nH]c(=O)c2[N+](=O)[O-])cc1OC (stereo not given)	Marburg entry inh inconclusive, FMDV antiviral 31.6µM, HCMV inh inconclusive
CCC1CN(CCNC(=O)C(C)(C)O)Cc2cc(OC)ccc2O1 (stereo not given)	none (no result: Marburg entry inh, Lassa entry inh, HCMV inh)
C=C1C(=O)[C@@]23C[C@H]4[C@@H]5[C@@]6(C)CCC[C@@]57[C@@H]2[C@@H](O)[C@@H]1C[C@H]3[C@H]7N4C6	VACV Venus inh inconclusive, FMDV antiviral 25µM, HCMV inh -77, Vaccinia mCherry inconclusive (no result: Marburg entry inh, Lassa entry inh)
CCOC(=O)c1ccc(CN(Cc2ccc(Cl)cc2Cl)S(=O)(=O)c2ccc(F)c(C)c2)cc1	HCMV inh inconclusive (no result: Marburg entry inh)
O=C(NC1CCN(S(=O)(=O)c2ccc(F)cc2)CC1)C1CCCCC1	none
CCOc1cccc2sc(N3CCN(C(=O)C(C)(C)C)CC3)nc12	Lassa entry inh inconclusive (no result: Marburg entry inh)
Nc1ccc(O)c2c1C(=O)c1ccccc1C2=O	none
CCOc1ccccc1N(CC(=O)N1CCC(C(N)=O)CC1)S(=O)(=O)c1ccc(SC)cc1	HCMV inh -70
CCC(=O)N1c2nc(C(C)C)nn2C2(CCCCC2)[C@@H]2CCCC[C@@H]21	Marburg entry inh inconclusive, FMDV antiviral inconclusive
Cc1cc(=O)n(CCc2ccccc2)c(O)c1C#N	Marburg entry inh inconclusive, Lassa entry inh inconclusive (no result: Vaccinia mCherry)
CCOc1cc(C(Nc2cc(C)ccn2)c2ccc3cccnc3c2O)ccc1OC (stereo not given)	Marburg entry inh inconclusive, Lassa entry inh 5.62µM, HCMV inh -96.6
CCc1ccc(O)c(C(=O)c2cnc3cc(-c4ccc(C)cc4)nn3c2)c1	Lassa entry inh inconclusive
Cc1ccccc1NC(=S)Nc1cccc2cnccc12	FMDV antiviral inconclusive, HCMV inh -65
CCC(Sc1ccc2nnc(-c3ccc(F)cc3)n2n1)C(=O)OC (stereo not given)	HCMV inh -93 (no result: VACV Venus inh, Vaccinia mCherry)
CC(=O)c1ccc(C(=O)N(CCCN(C)C)c2nc3c(C)c(C)ccc3s2)cc1	Lassa entry inh inconclusive (no result: Marburg entry inh)
COc1ccc(OC)c2c1C(=O)c1ccccc1C2=O	none
O=C(NCc1cccc(C(F)(F)F)c1)c1ccc[nH]1	none (no result: VACV Venus inh, Marburg entry inh, Lassa entry inh, Vaccinia mCherry)
Cn1c(=O)c2c(nc(NCc3ccccc3)n2Cc2ccccc2)n(C)c1=O	VACV Venus inh inconclusive
C=CCn1cc(/C=N/Nc2nc3ccccc3[nH]2)c2ccccc21	VACV Venus inh inconclusive, Marburg entry inh inconclusive, Lassa entry inh 4.5µM
O=C1C(n2cccc2)c2ccccc2N1Cc1ccc(C(F)(F)F)cc1 (stereo not given)	none (no result: VACV Venus inh, Marburg entry inh, FMDV antiviral, Lassa entry inh, Vaccinia mCherry)
N/C(=N\N=C\c1ccc(O)c(O)c1)c1nonc1N	none (no result: VACV Venus inh, Marburg entry inh, Lassa entry inh, Vaccinia mCherry)
Cc1cccc(C)c1OCc1nc2ccccc2c(=O)n1/N=C/c1c[nH]c2ccccc12	VACV Venus inh inconclusive, Marburg entry inh inconclusive, FMDV antiviral inconclusive, Lassa entry inh 2.51µM, Vaccinia mCherry inconclusive
COC1C(O)C(C)OC(OC2C(Oc3cccc4c(O)c5c(=O)oc6ccc(C)c7c(=O)oc(c34)c5c67)OC(C)C(O)C2O)C1O (stereo not given)	Marburg entry inh inconclusive, FMDV antiviral inconclusive, Lassa entry inh inconclusive, HCMV inh -97.2
O=C(c1ccco1)N1CCN(C(=O)c2ccc(-c3cccc(C(F)(F)F)c3)o2)CC1	Marburg entry inh inconclusive, Lassa entry inh 5µM
CCOc1ccc(Oc2ccc(Cl)cc2NC(=O)CCNC(C)=O)cc1	HCMV inh -65.5
CC(C)/C=C1\CCc2c([nH]c3ccccc23)C1=O	HCMV inh -70.4
